Measurements as given in PubChem BioAssay (NCATS).
Records with an inconclusive call do not appear. Entries that show only a call come without a potency. Values without a mark were called inactive. Active and inactive are the calls of the source. The call rests on the fitted dose curve; in most records, active means well fitted curve in the direction sought with a large enough effect; inconclusive means small, poorly fitted or top-dose-only effect, or another doubt; inactive means no such curve, though single readings can be large; an effect the other way counts as inactive or inconclusive.

Legend:
CRL-7250 = normal cell line; assay: Cytotoxic Profiling of Annotated Libraries Using Quantitative High-Throughput Screening (AID 1296008); conditions: Five cell lines viability, CellTiter-Glo ATP luminescence, 48-72 h; max response: hits give low values; further: nearly all actives have a fitted effect of over 60% in size
In short: (§1)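 Compounds were pin-transferred onto cells and incubated 48 or 72 hr at 37 degree Celsius, 95% humidity. CellTiter-Glo was added, plates sat 10 min at room temperature, then ATP-coupled luminescence was imaged as the viability read-out.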

HEK293 = assay: as above; conditions: Five cell lines viability, CellTiter-Glo ATP luminescence, 48-72 h; max response: hits give low values
In short: as §1

HaCat = assay: as above; conditions: Five cell lines viability, CellTiter-Glo ATP luminescence, 48-72 h; max response: hits give low values
In short: as §1

CAOV3 = assay: Primary qHTS to identify gynecologic anti-cancer compounds using libraries of approved drugs and bioactive compounds (AID 1345084); conditions: Gynecologic cancer cell panel viability, ATPlite luminescence, 48 h; series mostly up to 57.5 µM; further: nearly all actives have a fitted effect of over 55% in size
In short: (§2)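 Measured: luminescence after ATPlite addition (15 min, RT). Exposure: 48 h, 37 C, 5% CO2.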

CASKI = assay: as above; conditions: Gynecologic cancer cell panel viability, ATPlite luminescence, 48 h; series mostly up to 57.5 µM
In short: as §2

Es-2 = assay: as above; conditions: Gynecologic cancer cell panel viability, ATPlite luminescence, 48 h; series mostly up to 57.5 µM
In short: as §2

HeLa = assay: as above; conditions: Gynecologic cancer cell panel viability, ATPlite luminescence, 48 h; series mostly up to 57.5 µM
In short: as §2

JEG-3 = assay: as above; conditions: Gynecologic cancer cell panel viability, ATPlite luminescence, 48 h; series mostly up to 57.5 µM
In short: as §2

OV90 = assay: as above; conditions: Gynecologic cancer cell panel viability, ATPlite luminescence, 48 h; series mostly up to 57.5 µM
In short: as §2

C33A = assay: as above; conditions: Gynecologic cancer cell panel viability, ATPlite luminescence, 48 h; series mostly up to 57.5 µM
In short: as §2

Hek293T = assay: as above; conditions: Gynecologic cancer cell panel viability, ATPlite luminescence, 48 h, control line for the selectivity index; series mostly up to 57.5 µM
In short: as §2

NIH3T3 = assay: Cytotoxic Profiling of Annotated Libraries Using Quantitative High-Throughput Screening (AID 1296008); conditions: Five cell lines viability, CellTiter-Glo ATP luminescence, 48-72 h; max response: hits give low values; further: nearly all actives have a fitted effect of over 60% in size
In short: as §1
Potency means the concentration at half of the fitted maximal effect.

O=C(NCCCc1ccccc1)c1cccc(-c2cc(O)c3ncccc3c2)c1
Potency (CRL-7250): 5.17 µM (active) | Potency (HEK293): 20.6 µM (active) | Potency (HaCat): 25.9 µM (active) | Potency (CAOV3): inactive | Potency (CASKI): inactive

N#Cc1ccc(Nc2nc(-c3ccc(O)cc3O)cs2)cc1C(F)(F)F
Potency (CRL-7250): 5.8 µM (active) | Potency (HEK293): 3.26 µM (active) | Potency (HaCat): 7.31 µM (active) | Potency (CASKI): 20 µM (active) | Potency (Es-2): 14.1 µM (active) | Potency (HeLa): 7.94 µM (active)

O=C1C(Cc2ccc(O)cc2)N2C(=O)CCN(C(=O)NCc3ccccc3)C2CN1Cc1cccc2ccccc12 (stereo unspecified)
Potency (CRL-7250): 4.61 µM (active) | Potency (HEK293): 4.11 µM (active) | Potency (HaCat): 5.8 µM (active) | Potency (CASKI): inactive | Potency (Es-2): 8.91 µM (active) | Potency (JEG-3): inactive

Cn1c(=O)c2c(ncn2Cc2ccc(C(C)(C)C)cc2)n(C)c1=O
Potency (CRL-7250): 1.3 µM (active) | Potency (HEK293): 1.64 µM (active) | max response (HaCat): -22.1% | Potency (CAOV3): inactive | Potency (JEG-3): 14.1 µM (active) | Potency (OV90): 10 µM (active)

CC(O)C(C)n1ncn(-c2ccc(N3CCN(c4ccc(OCC5COC(Cn6cncn6)(c6ccc(Cl)cc6Cl)O5)cc4)CC3)cc2)c1=O (stereo unspecified)
outcome (CRL-7250): inactive | Potency (HEK293): 16.4 µM (active) | max response (HaCat): -3.2% | Potency (C33A): inactive | Potency (CAOV3): inactive | Potency (CASKI): inactive | Potency (Es-2): inactive | Potency (HeLa): inactive | Potency (Hek293T): inactive

COc1cc(NC(=O)c2cccc(-n3cc(NC(=O)Nc4cccc(C)c4)cn3)c2)cc(OC)c1OC
outcome (CRL-7250): inactive | Potency (HEK293): 9.2 µM (active) | max response (HaCat): 3.54% | Potency (OV90): inactive

CN1CCN(Cc2ccc(NC(=O)Cc3ccc(Oc4cc(NC(=O)C5CC5)ncn4)cc3)cc2C(F)(F)F)CC1
Potency (CRL-7250): 5.8 µM (active) | max response (HEK293): -105% | max response (HaCat): -122% | Potency (Es-2): 7.94 µM (active) | Potency (HeLa): 7.08 µM (active) | Potency (OV90): 4.47 µM (active)

Cc1cc(C(=O)Nc2cc(Nc3ccc4c(/C=C/c5ccccn5)n[nH]c4c3)ccc2F)n(C)n1
Potency (CRL-7250): 18.4 µM (active) | Potency (HEK293): 11.6 µM (active) | Potency (NIH3T3): 0.731 µM (active) | Potency (C33A): inactive | Potency (CAOV3): inactive | Potency (CASKI): inactive | Potency (Es-2): inactive | Potency (HeLa): inactive | Potency (JEG-3): inactive | Potency (OV90): inactive

O=C(Nc1cccnn1)N1CCN(c2nccc(-c3ccc(F)c(F)c3)n2)CC1
max response (CRL-7250): -5.59% | max response (HEK293): -4.09% | max response (NIH3T3): -4.62% | Potency (C33A): inactive | Potency (CAOV3): inactive | Potency (CASKI): inactive | Potency (Es-2): inactive | Potency (HeLa): inactive | Potency (Hek293T): inactive | Potency (JEG-3): inactive | Potency (OV90): inactive

CN1CCN(c2ccc(Nc3cc(-c4cccc(-n5ccc6cc(C7CC7)cc(F)c6c5=O)c4CO)cn(C)c3=O)nc2)CC1
Potency (CRL-7250): 23.1 µM (active) | Potency (HEK293): 11.6 µM (active) | Potency (HaCat): 18.4 µM (active) | Potency (C33A): inactive | Potency (CAOV3): inactive | Potency (CASKI): inactive | Potency (Es-2): inactive | Potency (HeLa): inactive | Potency (Hek293T): inactive | Potency (JEG-3): inactive | Potency (OV90): inactive

C=C1CC[C@@H]2[C@](C)(CO)[C@H](O)CC[C@@]2(C)[C@@H]1C/C=C1/C(=O)OCC1O (stereo partly specified)
Potency (CRL-7250): 18.4 µM (active) | Potency (HEK293): 7.31 µM (active) | max response (HaCat): -10.5% | Potency (CAOV3): inactive | Potency (HeLa): inactive | Potency (JEG-3): inactive | Potency (OV90): inactive

CC(C)S(=O)(=O)Nc1ccc(F)c(C(=O)c2c[nH]c3ncc(-c4cccnc4)cc23)c1F
Potency (CRL-7250): 18.4 µM (active) | Potency (HEK293): 14.6 µM (active) | Potency (C33A): inactive | Potency (CASKI): inactive | Potency (Hek293T): inactive | Potency (JEG-3): inactive

C=C1CC2OC(=O)C(=C)C2C(OC(=O)/C(C)=C\C)CC2(C)OC1=CC2=O (stereo unspecified)
Potency (CRL-7250): 14.3 µM (active) | Potency (HEK293): 2.86 µM (active) | Potency (NIH3T3): 12.8 µM (active) | Potency (C33A): 11.2 µM (active) | Potency (CASKI): inactive | Potency (Es-2): 10 µM (active) | Potency (HeLa): inactive | Potency (OV90): inactive

CCCCNc1ncc(-c2ccc(CN3CCOCC3)cn2)c(NC2CCC(O)CC2)n1 (stereo unspecified)
max response (CRL-7250): -14.5% | max response (HEK293): -11.5% | Potency (C33A): inactive | Potency (CAOV3): inactive | Potency (CASKI): inactive | Potency (Es-2): inactive | Potency (Hek293T): inactive | Potency (JEG-3): inactive | Potency (OV90): inactive

CC1CCCC[C@H]2C(=O)C=C[C@H](O)[C@@H]2CC(=O)O1 (stereo partly specified)
Potency (CRL-7250): 8.2 µM (active) | Potency (HEK293): 1.64 µM (active) | Potency (NIH3T3): 18.4 µM (active) | Potency (C33A): 20 µM (active) | Potency (CASKI): inactive | Potency (Es-2): 10 µM (active) | Potency (Hek293T): 15.8 µM (active)
